{"source": "paper PMC11006913", "assay_in_all_cases": "PBM; 200 nM protein, PBS", "settings_in_all_cases": "dsDNA, one strand shown", "key": {"NKX2-5 [1]": {"target": "NKX2-5 (Homo sapiens, UniProt P52952 125-210, R139K)", "sequence (P52952 125-210 R139K)": "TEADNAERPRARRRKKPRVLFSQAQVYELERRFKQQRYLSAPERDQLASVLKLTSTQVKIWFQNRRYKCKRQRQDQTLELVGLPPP"}, "HOXB6 [2]": {"target": "HOXB6 (Homo sapiens, UniProt P17509 132-218, K202E)", "sequence (P17509 132-218 K202E)": "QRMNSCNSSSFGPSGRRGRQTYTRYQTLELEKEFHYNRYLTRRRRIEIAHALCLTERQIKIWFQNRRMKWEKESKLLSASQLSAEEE"}, "NKX2-5 [3]": {"target": "NKX2-5 (Homo sapiens, UniProt P52952 125-210)", "sequence (P52952 125-210)": "as the sequence (P52952 125-210 R139K) above, with K15R counted along it"}, "HOXB6 [4]": {"target": "HOXB6 (Homo sapiens, UniProt P17509 132-218)", "sequence (P17509 132-218)": "as the sequence (P17509 132-218 K202E) above, with E71K counted along it"}, "HOXC10": {"target": "HOXC10 (Homo sapiens, UniProt Q9NYD6 254-340, K271E)", "sequence (Q9NYD6 254-340 K271E)": "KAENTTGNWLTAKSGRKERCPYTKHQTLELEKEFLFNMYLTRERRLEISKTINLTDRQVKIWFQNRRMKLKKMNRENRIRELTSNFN"}, "HOXA7 [5]": {"target": "HOXA7 (Homo sapiens, UniProt P31268 116-202)", "sequence (P31268 116-202)": "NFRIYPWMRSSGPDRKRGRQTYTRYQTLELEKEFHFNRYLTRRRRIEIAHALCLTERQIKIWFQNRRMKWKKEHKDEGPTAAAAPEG"}, "HOXA7 [6]": {"target": "HOXA7 (Homo sapiens, UniProt P31268 116-202, W177C)", "sequence (P31268 116-202 W177C)": "as the sequence (P31268 116-202) above, with W62C counted along it"}, "PRRX1 [7]": {"target": "PRRX1 (Homo sapiens, UniProt P54821 80-166, F113S)", "sequence (P54821 80-166 F113S)": "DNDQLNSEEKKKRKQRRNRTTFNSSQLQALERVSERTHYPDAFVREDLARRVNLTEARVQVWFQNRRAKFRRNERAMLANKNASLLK"}, "PRRX1 [8]": {"target": "PRRX1 (Homo sapiens, UniProt P54821 80-166)", "sequence (P54821 80-166)": "as the sequence (P54821 80-166 F113S) above, with S34F counted along it"}, "ALX1 [9]": {"target": "ALX1 (Homo sapiens, UniProt Q15699 118-204, L144V)", "sequence (Q15699 118-204 L144V)": "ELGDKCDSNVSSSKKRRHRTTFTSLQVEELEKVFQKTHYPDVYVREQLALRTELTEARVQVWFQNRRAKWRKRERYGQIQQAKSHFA"}, "ALX1 [10]": {"target": "ALX1 (Homo sapiens, UniProt Q15699 118-204, L144R)", "sequence (Q15699 118-204 L144R)": "as the sequence (Q15699 118-204 L144V) above, with V27R counted along it"}, "ALX1 [11]": {"target": "ALX1 (Homo sapiens, UniProt Q15699 118-204)", "sequence (Q15699 118-204)": "as the sequence (Q15699 118-204 L144V) above, with V27L counted along it"}, "ALX3 [12]": {"target": "ALX3 (Homo sapiens, UniProt O95076 139-225, N203Q)", "sequence (O95076 139-225 N203Q)": "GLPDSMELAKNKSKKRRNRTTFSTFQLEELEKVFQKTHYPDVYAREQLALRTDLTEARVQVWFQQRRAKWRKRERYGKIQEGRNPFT"}, "ALX3 [13]": {"target": "ALX3 (Homo sapiens, UniProt O95076 139-225)", "sequence (O95076 139-225)": "as the sequence (O95076 139-225 N203Q) above, with Q65N counted along it"}, "PROP1 [14]": {"target": "PROP1 (Homo sapiens, UniProt O75360 56-141)", "sequence (O75360 56-141)": "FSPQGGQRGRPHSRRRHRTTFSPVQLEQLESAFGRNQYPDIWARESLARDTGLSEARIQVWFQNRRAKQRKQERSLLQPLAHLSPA"}, "PROP1 [15]": {"target": "PROP1 (Homo sapiens, UniProt O75360 56-141, R99H)", "sequence (O75360 56-141 R99H)": "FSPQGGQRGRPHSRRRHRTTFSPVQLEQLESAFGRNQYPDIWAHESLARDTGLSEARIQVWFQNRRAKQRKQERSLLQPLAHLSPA"}, "ALX3 [16]": {"target": "ALX3 (Homo sapiens, UniProt O95076 139-225, L168Q)", "sequence (O95076 139-225 L168Q)": "as the sequence (O95076 139-225 N203Q) above, with L30Q, Q65N counted along it"}, "ALX3 [17]": {"target": "ALX3 (Homo sapiens, UniProt O95076 139-225, L168V)", "sequence (O95076 139-225 L168V)": "as the sequence (O95076 139-225 N203Q) above, with L30V, Q65N counted along it"}, "PROP1 [18]": {"target": "PROP1 (Homo sapiens, UniProt O75360 56-141, F88S)", "sequence (O75360 56-141 F88S)": "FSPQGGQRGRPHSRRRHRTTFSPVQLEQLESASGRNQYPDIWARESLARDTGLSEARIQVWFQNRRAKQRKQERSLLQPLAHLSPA"}, "ALX3 [19]": {"target": "ALX3 (Homo sapiens, UniProt O95076 139-225, N203S)", "sequence (O95076 139-225 N203S)": "as the sequence (O95076 139-225 N203Q) above, with Q65S counted along it"}}, "data": [{"sequence": "ACGCCCGG", "values": [{"measurement": "binding signal", "setting": "NKX2-5 [1]", "result": "8.77 upbm affinity estimate (log intensity, higher = more binding, comparable within an allelic series)"}, {"measurement": "binding signal", "setting": "HOXB6 [2]", "result": "8.95 upbm affinity estimate (log intensity, higher = more binding, comparable within an allelic series)"}, {"measurement": "binding signal", "setting": "NKX2-5 [3]", "result": "8.74 upbm affinity estimate (log intensity, higher = more binding, comparable within an allelic series)"}, {"measurement": "binding signal", "setting": "HOXB6 [4]", "result": "9.06 upbm affinity estimate (log intensity, higher = more binding, comparable within an allelic series)"}]}, {"sequence": "CACAAGTG", "values": [{"measurement": "binding signal", "setting": "NKX2-5 [1]", "result": "12.4 upbm affinity estimate (log intensity, higher = more binding, comparable within an allelic series)"}]}, {"sequence": "ACACCGGG", "values": [{"measurement": "binding signal", "setting": "NKX2-5 [1]", "result": "8.93 upbm affinity estimate (log intensity, higher = more binding, comparable within an allelic series)"}, {"measurement": "binding signal", "setting": "HOXC10", "result": "10 upbm affinity estimate (log intensity, higher = more binding, comparable within an allelic series)"}, {"measurement": "binding signal", "setting": "NKX2-5 [3]", "result": "8.94 upbm affinity estimate (log intensity, higher = more binding, comparable within an allelic series)"}]}, {"sequence": "AGGCCAGC", "values": [{"measurement": "binding signal", "setting": "NKX2-5 [1]", "result": "8.71 upbm affinity estimate (log intensity, higher = more binding, comparable within an allelic series)"}, {"measurement": "binding signal", "setting": "HOXA7 [5]", "result": "8.41 upbm affinity estimate (log intensity, higher = more binding, comparable within an allelic series)"}, {"measurement": "binding signal", "setting": "HOXA7 [6]", "result": "8.42 upbm affinity estimate (log intensity, higher = more binding, comparable within an allelic series)"}, {"measurement": "binding signal", "setting": "NKX2-5 [3]", "result": "8.67 upbm affinity estimate (log intensity, higher = more binding, comparable within an allelic series)"}]}, {"sequence": "CGGCGCCG", "values": [{"measurement": "binding signal", "setting": "NKX2-5 [1]", "result": "9.06 upbm affinity estimate (log intensity, higher = more binding, comparable within an allelic series)"}, {"measurement": "binding signal", "setting": "PRRX1 [7]", "result": "9.2 upbm affinity estimate (log intensity, higher = more binding, comparable within an allelic series)"}, {"measurement": "binding signal", "setting": "PRRX1 [8]", "result": "9.48 upbm affinity estimate (log intensity, higher = more binding, comparable within an allelic series)"}, {"measurement": "binding signal", "setting": "NKX2-5 [3]", "result": "9.14 upbm affinity estimate (log intensity, higher = more binding, comparable within an allelic series)"}]}, {"sequence": "CCCAACGG", "values": [{"measurement": "binding signal", "setting": "NKX2-5 [1]", "result": "8.75 upbm affinity estimate (log intensity, higher = more binding, comparable within an allelic series)"}, {"measurement": "binding signal", "setting": "ALX1 [9]", "result": "6.54 upbm affinity estimate (log intensity, higher = more binding, comparable within an allelic series)"}, {"measurement": "binding signal", "setting": "ALX1 [10]", "result": "6.52 upbm affinity estimate (log intensity, higher = more binding, comparable within an allelic series)"}, {"measurement": "binding signal", "setting": "ALX1 [11]", "result": "6.46 upbm affinity estimate (log intensity, higher = more binding, comparable within an allelic series)"}, {"measurement": "binding signal", "setting": "NKX2-5 [3]", "result": "8.76 upbm affinity estimate (log intensity, higher = more binding, comparable within an allelic series)"}]}, {"sequence": "ACGGGGGC", "values": [{"measurement": "binding signal", "setting": "NKX2-5 [1]", "result": "9.14 upbm affinity estimate (log intensity, higher = more binding, comparable within an allelic series)"}, {"measurement": "binding signal", "setting": "ALX3 [12]", "result": "7.66 upbm affinity estimate (log intensity, higher = more binding, comparable within an allelic series)"}, {"measurement": "binding signal", "setting": "ALX3 [13]", "result": "7.79 upbm affinity estimate (log intensity, higher = more binding, comparable within an allelic series)"}, {"measurement": "binding signal", "setting": "PROP1 [14]", "result": "6.75 upbm affinity estimate (log intensity, higher = more binding, comparable within an allelic series)"}, {"measurement": "binding signal", "setting": "PROP1 [15]", "result": "6.67 upbm affinity estimate (log intensity, higher = more binding, comparable within an allelic series)"}, {"measurement": "binding signal", "setting": "ALX3 [16]", "result": "7.65 upbm affinity estimate (log intensity, higher = more binding, comparable within an allelic series)"}, {"measurement": "binding signal", "setting": "ALX3 [17]", "result": "7.65 upbm affinity estimate (log intensity, higher = more binding, comparable within an allelic series)"}, {"measurement": "binding signal", "setting": "PROP1 [18]", "result": "6.19 upbm affinity estimate (log intensity, higher = more binding, comparable within an allelic series)"}, {"measurement": "binding signal", "setting": "ALX3 [19]", "result": "7.62 upbm affinity estimate (log intensity, higher = more binding, comparable within an allelic series)"}, {"measurement": "binding signal", "setting": "NKX2-5 [3]", "result": "9.01 upbm affinity estimate (log intensity, higher = more binding, comparable within an allelic series)"}]}, {"sequence": "ACACGTGT", "values": [{"measurement": "binding signal", "setting": "ALX1 [9]", "result": "6.61 upbm affinity estimate (log intensity, higher = more binding, comparable within an allelic series)"}, {"measurement": "binding signal", "setting": "ALX1 [10]", "result": "6.61 upbm affinity estimate (log intensity, higher = more binding, comparable within an allelic series)"}, {"measurement": "binding signal", "setting": "ALX1 [11]", "result": "6.65 upbm affinity estimate (log intensity, higher = more binding, comparable within an allelic series)"}]}, {"sequence": "CCAGCAGG", "values": [{"measurement": "binding signal", "setting": "ALX1 [9]", "result": "6.58 upbm affinity estimate (log intensity, higher = more binding, comparable within an allelic series)"}, {"measurement": "binding signal", "setting": "ALX1 [10]", "result": "6.51 upbm affinity estimate (log intensity, higher = more binding, comparable within an allelic series)"}, {"measurement": "binding signal", "setting": "ALX1 [11]", "result": "6.53 upbm affinity estimate (log intensity, higher = more binding, comparable within an allelic series)"}]}, {"sequence": "CCGACGCA", "values": [{"measurement": "binding signal", "setting": "ALX3 [12]", "result": "7.72 upbm affinity estimate (log intensity, higher = more binding, comparable within an allelic series)"}, {"measurement": "binding signal", "setting": "ALX3 [13]", "result": "7.54 upbm affinity estimate (log intensity, higher = more binding, comparable within an allelic series)"}, {"measurement": "binding signal", "setting": "ALX3 [16]", "result": "7.69 upbm affinity estimate (log intensity, higher = more binding, comparable within an allelic series)"}, {"measurement": "binding signal", "setting": "ALX3 [17]", "result": "7.71 upbm affinity estimate (log intensity, higher = more binding, comparable within an allelic series)"}, {"measurement": "binding signal", "setting": "ALX3 [19]", "result": "7.75 upbm affinity estimate (log intensity, higher = more binding, comparable within an allelic series)"}]}, {"sequence": "CGACCTCG", "values": [{"measurement": "binding signal", "setting": "ALX3 [12]", "result": "7.77 upbm affinity estimate (log intensity, higher = more binding, comparable within an allelic series)"}, {"measurement": "binding signal", "setting": "ALX3 [13]", "result": "7.62 upbm affinity estimate (log intensity, higher = more binding, comparable within an allelic series)"}, {"measurement": "binding signal", "setting": "ALX3 [16]", "result": "7.78 upbm affinity estimate (log intensity, higher = more binding, comparable within an allelic series)"}, {"measurement": "binding signal", "setting": "ALX3 [17]", "result": "7.74 upbm affinity estimate (log intensity, higher = more binding, comparable within an allelic series)"}, {"measurement": "binding signal", "setting": "ALX3 [19]", "result": "7.75 upbm affinity estimate (log intensity, higher = more binding, comparable within an allelic series)"}]}, {"sequence": "GCGCGTCC", "values": [{"measurement": "binding signal", "setting": "PROP1 [14]", "result": "6.74 upbm affinity estimate (log intensity, higher = more binding, comparable within an allelic series)"}, {"measurement": "binding signal", "setting": "PROP1 [15]", "result": "6.79 upbm affinity estimate (log intensity, higher = more binding, comparable within an allelic series)"}, {"measurement": "binding signal", "setting": "PROP1 [18]", "result": "6.63 upbm affinity estimate (log intensity, higher = more binding, comparable within an allelic series)"}]}, {"sequence": "GCCGACCC", "values": [{"measurement": "binding signal", "setting": "NKX2-5 [1]", "result": "8.84 upbm affinity estimate (log intensity, higher = more binding, comparable within an allelic series)"}, {"measurement": "binding signal", "setting": "NKX2-5 [3]", "result": "8.81 upbm affinity estimate (log intensity, higher = more binding, comparable within an allelic series)"}]}, {"sequence": "CTGCCGCC", "values": [{"measurement": "binding signal", "setting": "NKX2-5 [1]", "result": "8.73 upbm affinity estimate (log intensity, higher = more binding, comparable within an allelic series)"}, {"measurement": "binding signal", "setting": "NKX2-5 [3]", "result": "8.63 upbm affinity estimate (log intensity, higher = more binding, comparable within an allelic series)"}]}, {"sequence": "TCTGCAGA", "values": [{"measurement": "binding signal", "setting": "NKX2-5 [1]", "result": "9.09 upbm affinity estimate (log intensity, higher = more binding, comparable within an allelic series)"}, {"measurement": "binding signal", "setting": "NKX2-5 [3]", "result": "9.04 upbm affinity estimate (log intensity, higher = more binding, comparable within an allelic series)"}]}, {"sequence": "CCCTAAGA", "values": [{"measurement": "binding signal", "setting": "NKX2-5 [1]", "result": "10.8 upbm affinity estimate (log intensity, higher = more binding, comparable within an allelic series)"}, {"measurement": "binding signal", "setting": "NKX2-5 [3]", "result": "10.8 upbm affinity estimate (log intensity, higher = more binding, comparable within an allelic series)"}]}, {"sequence": "GATGAGTA", "values": [{"measurement": "binding signal", "setting": "NKX2-5 [1]", "result": "11 upbm affinity estimate (log intensity, higher = more binding, comparable within an allelic series)"}, {"measurement": "binding signal", "setting": "NKX2-5 [3]", "result": "10.9 upbm affinity estimate (log intensity, higher = more binding, comparable within an allelic series)"}]}, {"sequence": "GCAAAGTA", "values": [{"measurement": "binding signal", "setting": "NKX2-5 [1]", "result": "10.7 upbm affinity estimate (log intensity, higher = more binding, comparable within an allelic series)"}, {"measurement": "binding signal", "setting": "NKX2-5 [3]", "result": "10.8 upbm affinity estimate (log intensity, higher = more binding, comparable within an allelic series)"}]}, {"sequence": "TATGAAGA", "values": [{"measurement": "binding signal", "setting": "NKX2-5 [1]", "result": "10.8 upbm affinity estimate (log intensity, higher = more binding, comparable within an allelic series)"}, {"measurement": "binding signal", "setting": "NKX2-5 [3]", "result": "10.7 upbm affinity estimate (log intensity, higher = more binding, comparable within an allelic series)"}]}, {"sequence": "AGTACTCG", "values": [{"measurement": "binding signal", "setting": "NKX2-5 [1]", "result": "11.5 upbm affinity estimate (log intensity, higher = more binding, comparable within an allelic series)"}, {"measurement": "binding signal", "setting": "NKX2-5 [3]", "result": "11.3 upbm affinity estimate (log intensity, higher = more binding, comparable within an allelic series)"}]}]}
